Measurements as given in PubChem BioAssay (NCI).
About 83,000 compounds went through this panel and 20% of them were active in at least one assay; those are over-represented in the sample as a whole.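 Compound tested at a single concentration for 48 hours in 96-well plates; a percent growth value below 10 was scored as active.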 Values without a mark were called inactive. The source made the active and inactive calls.

test system: MDA-MB-435 melanoma; experiment: NCI-60 one-dose screen, 48 h (100 = growth as untreated, 0 = no growth, -100 = all killed); conditions: 10 µM unless noted

| Structure (SMILES) | growth |
| --- | --- |
| CC/C=C\C/C=C\C[C@H]1C/C=C2/C(=O)C=C[C@H]2C/C=C\CCC(=O)O1 | 3.37% (active) |
| Cn1c(C(N)=O)cc2c1-c1nc(NC3CCCCC3)ncc1CCC2 | 96.5% |
| CCOP(=O)(CCN1CCN(CCCCCOc2cc3c(cc2OC)C(=O)N2CCC[C@H]2C=N3)CC1)OCC | 93.7% |
| O=C(NCCCN1CCN(CCCNC(=O)C2CCCCC2)CC1)C1CCCCC1 | 96.4% |
| COC(=O)c1cc(-c2cccs2)c(C#N)c(N)c1C#N | 104% |
| COc1cc(NC(=O)CCl)ccc(=O)c1 | 69.8% |
| C[C@]12CC[C@@H]3c4cc(O)c(O)cc4CC[C@H]3[C@@H]1CC[C@@H]2O | -45% (active) |
| c1ccc([P+](CCC[P+](c2ccccc2)(c2ccccc2)c2ccccc2)(c2ccccc2)c2ccccc2)cc1 | 38.6% |
| CC(=O)c1cc(C(=O)c2ccc3c(c2)Sc2ccccc2N3)c2cc(C)ccn12 | -19.7% (active) |

test system: SW-620 colon; experiment: as above; conditions: 10 µM unless noted

| Structure (SMILES) | growth |
| --- | --- |
| COc1cc(Br)c(OC)cc1Br | 94.7% |
| O=C(Nc1ccc(I)cc1)c1cc([N+](=O)[O-])ccc1O | 35.2% |
| COC(=O)CCCCCCN=Cc1c(O)c(O)c(C(C)C)c2cc(C)c(-c3c(C)cc4c(C(C)C)c(O)c(O)c(C=NCCCCCCC(=O)OC)c4c3O)c(O)c12 | 17.9% |
| C=CCn1c(C)nc2ccc(Nc3nc(Nc4ccc(F)cc4)nc4ccccc34)cc21 | 46.1% |
| Clc1ccc2c(c1)NC1(CCSc3ccccc31)n1nccc1-2 (centres undefined) | 102% |
| c1cc(-c2ccc3c(c2)OCO3)n2nccc2n1 | 105% |
| COc1ccc(-c2nnc(COc3ccc(NS(=O)(=O)c4ccc(OC)cc4)cc3F)o2)cc1 | 94.3% |
| CCNC(=O)CCCCC(=O)c1c(C)[nH]c(/C=C2\N=C(c3ccc[nH]3)C=C2OC)c1C | -65.4% (active) |
| CC[C@H](C)[C@H]1NC(=O)[C@@H](N[C@](C)(O)[C@@H](N)CC(C)C)[C@@H](C)OC(=O)[C@H](Cc2ccc(OC)cc2)N(C)C(=O)[C@@H]2CCCN2C(=O)[C@H](CC(C)C)NC(=O)[C@@H](C)C(=O)[C@H](C(C)C)OC(=O)C[C@@H]1O | 0.636% (active) |
| O=C(CNC(=O)c1cccc2ccccc12)Nc1ccccc1Oc1ccccc1 | 22.8% |
| Clc1nc(-c2cccnc2)nc2sc3c(c12)CCCCCC3 | 106% |
| O=C(C[N+](=O)[O-])c1ccc(Cl)cc1 | 106% |
| COc1cc2nc(Cl)nc(NCCO)c2cc1OC | 104% |
| Cc1ccc2nc(SCn3nnc4ccccc4c3=O)[nH]c2c1 | 90.6% |
| C=CCOc1cccc(/C=C/C(=O)c2sc(Nc3cccnc3)nc2C)c1 | 15.5% |
| O=C(Nc1cccc(C(F)(F)F)c1)Nc1ccc(OCc2nnc(-c3ccccc3)o2)c(F)c1 | 28.7% |
| COC(=O)c1ccc(C)cc1 | 101% |
| COc1ccc(-c2nc(-c3nc4ccc(F)cc4[nH]3)cc3c2[nH]c2ccccc23)cc1 | 48.3% |
| CCCC1OC(c2ccc(C(C)C)cc2)OCC1CC (centres undefined) | 112% |
| COc1cc(C2C=C(C)N=C3SC=CN32)cc(OC)c1OC (centres undefined) | 111% |
| CCCCCCCN(CCCCCCC)C(=N)c1ccc(OC)c2ccccc12 | -89.1% (active) |
| O=[N+]([O-])c1cccc(-c2cc(-c3cc(Br)ccc3O)[nH]n2)c1 | 28.1% |
| COc1ccc(/C=C2\CCCC3=C2NC(C)=NC3c2ccc(OC)c(OC)c2)cc1OC (centres undefined) | -28.8% (active) |
| COc1cc(Cn2c(-c3nonc3N)nc3ccccc32)ccc1C | 31.2% |
| CCn1c(=O)c2c(=O)c3c4c(oc3oc2c2ccccc21)C(=O)c1ccccc1C4=O | 73.5% |
| COc1ccc(OC)c(NC(=O)c2cc(S(=O)(=O)N3CCc4ccccc43)ccc2OC)c1 | 96.7% |
| Clc1cccc(Cl)c1Cn1c(-c2cncs2)nc2ccccc21 | 94% |
| O=C(Nc1cccc(Cl)c1)c1cc([N+](=O)[O-])ccc1O | 58.7% |
| O=C(O)c1ccc(-n2c(=O)c3ccccc3c3ccccc3c2=O)cc1 | 110% |
| CC/C=C\C/C=C\C[C@H]1C/C=C2/C(=O)C=C[C@H]2C/C=C\CCC(=O)O1 | -4.82% (active) |
